Compound activity: PubChem, several laboratories
Only some compounds are listed: those with a hit (about 3.9% of all), similar ones and a draw of the others.
Cardio protect = protects H9c2 cardiomyocytes from peroxide injury; 360,000 tested, 0.63% active; AID 588492; H2O2 injury protection, ATPLite, 2 h; protection from H2O2 cell death, % at 20 µM;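 active means compounds giving at least 50% protection of heart cells from peroxide-induced death in the single-dose screen, raw or plate-pattern-corrected value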
NTR1 agonist = activates human neurotensin receptor 1; NTR1-U2OS beta-arrestin-GFP spot imaging, agonist mode; activation, % at 20 µM; 330,000 tested, 0.17% active;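 active means activation at or above 40% of the spot to cytoplasm intensity ratio, with at least 20 cells analyzed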
SUMO HTRF inh = SUMOylation inhibition. P63279. HTRF SUMOylation assay, SAE1/SAE2 + UBC9, in vitro. inhibition, % at 35 µM. 290,000 tested, 0.36% active. AID 2006; in the data active means inhibition above about 50%, passing the limit was not always enough
Target sequence (P63279 whole entry, looked up): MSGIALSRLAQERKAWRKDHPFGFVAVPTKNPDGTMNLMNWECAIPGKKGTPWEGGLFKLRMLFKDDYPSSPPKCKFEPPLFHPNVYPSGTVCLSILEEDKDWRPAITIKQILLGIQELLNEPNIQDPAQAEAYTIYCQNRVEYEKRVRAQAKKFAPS
ALR H2O2 inh = human ALR oxidase inhibition via reduced H2O2; purified ALR, DTT oxidation, H2O2 HRP-luminol luminescence; inhibition, % (test concentration not listed); AID 485317; 290,000 tested, 3.8% active; P55789;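 active means mean replicate inhibition above about 79%, with every replicate also reaching it, limit read from the data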
Target sequence (P55789 whole entry, looked up): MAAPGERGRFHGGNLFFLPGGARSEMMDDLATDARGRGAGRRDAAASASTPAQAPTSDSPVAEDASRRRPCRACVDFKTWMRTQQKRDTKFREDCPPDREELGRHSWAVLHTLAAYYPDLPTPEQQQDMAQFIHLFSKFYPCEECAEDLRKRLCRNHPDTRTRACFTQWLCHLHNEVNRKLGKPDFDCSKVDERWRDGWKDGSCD
A number is an active result; – = inactive; ? = inconclusive; · = no result shown.

SMILES	Cardio protect	NTR1 agonist	SUMO HTRF inh	ALR H2O2 inh
CC(C)c1nc2cc(C(=O)N(C)Cc3ccc(F)cc3)ccc2o1	–	–	–	–
CC1CN(S(=O)(=O)c2ccc(C(=O)Nc3nnc(-c4ccc5c(c4)CCCC5)o3)cc2)CC(C)O1 (stereo not given)	62.5	–	–	–
C/C(=N\Nc1nc2ccccc2[nH]1)c1ccc2c(c1)OCO2	–	–	–	100
CCOC(=O)c1c(-c2ccc(C)o2)csc1NC(=O)COC(=O)c1ccc(NC(N)=O)cc1	61	–	–	–
Cc1ccccc1NC(=O)CN1CCN(c2ccc(F)cc2)CC1	–	·	·	·
CCCC(=O)NC(c1ccc(Cl)cc1Cl)c1ccc2cccnc2c1O (stereo not given)	–	–	91	–
OCCNc1nc(N2CCN(c3ccccc3)CC2)nc2ccccc12	–	–	–	98.0
N#CC(C#N)=Cc1cc2ccccc2nc1N1CCOCC1	–	–	–	95
COc1cccc(C2=Nc3cccc4cccc(c34)N2)c1	–	–	–	–
COc1ccc(S(=O)(=O)CCC(=O)NCc2ccc(C)o2)cc1	–	–	–	86.5
CN(C)c1nc(N)c([N+](=O)[O-])c(NCc2ccccc2)n1	–	–	–	–
CC(Oc1ccc(-c2ccccc2)c(F)c1)c1ccn(S(=O)(=O)c2ccc(F)cc2)n1 (stereo not given)	–	–	–	–
C/C(=N\NC(=O)c1cccc(Br)c1)c1ccccn1	–	–	–	–
O=c1[nH]c2ccc(NS(=O)(=O)c3ccc(Cl)cc3)cc2[nH]1	–	–	–	–
Oc1ccccc1C=NC1=NN(c2cccc(C(F)(F)F)c2)CC1	–	–	–	78.3
COc1ccc(Cn2nc(C(=O)O)c3ccccc3c2=O)cc1F	–	–	–	–
Cc1cccc(N2CCN(C(=O)c3ccc4nccnc4c3)CC2C)c1 (stereo not given)	–	–	·	–
CN(CC(=O)Nc1ccccc1Cl)C(=O)CSc1nc2ccccc2s1	–	–	–	84.7
COc1ccc(CCN2C(=S)N(c3ccc(Cl)cc3)C(=O)C2CC(N)=O)cc1OC (stereo not given)	–	–	–	–
CN(CC(=O)Nc1cccc(S(=O)(=O)N(C)C)c1)Cc1ccccc1	–	–	–	–
C(=C\c1ccco1)/c1nc2ccccc2[nH]1	–	–	–	97.9
CC(/C=C/c1ccc(N(C)C)cc1)=N\N=C(/N)SC1CC(=O)N(c2ccc(C(=O)O)cc2)C1=O (stereo not given)	–	–	–	100
C[C@]12CC[C@@H]3c4ccc(O)cc4CC[C@H]3[C@@H]1CC[C@@H]2O	–	–	–	·
COc1ccc(N2C(=O)CC(SCC(=O)O)C2=O)cc1 (stereo not given)	–	–	–	–
COc1ccc(C(=O)N/N=C/c2sc3ccccc3c2O)cc1	–	·	–	81.1
SMILES	Cardio protect	NTR1 agonist	SUMO HTRF inh	ALR H2O2 inh
COc1ccc(CCN(Cc2nc3ccccc3c(=O)[nH]2)C(=O)c2ccco2)cc1	–	–	–	–
Cc1cc(C)cc(NC(=O)CN2C(=O)NC(C)(c3ccccc3)C2=O)c1 (stereo not given)	–	–	–	–
c1ccc(Nc2nc(-c3cccs3)cs2)nc1	–	–	–	–
CCN1CCN(C(=O)CSCc2nc(-c3ccc(OC)c(OC)c3)oc2C)CC1	–	–	–	99
O=C(CCN1CCN(c2ccccc2)CC1)N/N=C/c1ccc(O)c(O)c1O	–	·	76	·
CCn1c2ccc(C)cc2c2nc3cc(C(=O)O)ccc3nc21	–	·	–	–
COc1ccc(N2CCN(CCC3Oc4cc([N+](=O)[O-])ccc4NC3=O)CC2)cc1 (stereo not given)	–	–	–	86
COc1cc(/C=N/NC(=O)NC23CC4CC(CC(C4)C2)C3)ccc1OCC(N)=O	62.4	–	–	–
COc1ccc(NC2CCCN(C(=O)CCN3CCOCC3)C2)cc1 (stereo not given)	–	·	–	98.7
O=S(=O)(Nc1cc(Sc2ncn[nH]2)c(O)c2ccccc12)c1ccccc1	–	–	91.6	·
N#C/C(=N\Nc1ccccc1)C(N)=S	–	–	–	92.3
CCN(CC)CCn1c2c(c(SCC(=O)Nc3cc(C)ccc3C)nc1=O)CCC2	–	–	·	–
COc1ccc(NCc2nc3ccccc3n2C)cc1	–	–	–	98.0
CCOC(=O)c1c(C)[nH]c(C(=O)COC(=O)c2cnc(C)cn2)c1C	–	–	–	–
Nc1ccc(S(=O)(=O)c2ccc(N3CCOCC3)c(N)c2)cc1	–	·	·	·
Cc1cnc(SCc2ccc(Cl)cc2Cl)[nH]c1=O	–	–	–	–
COC(=O)/C=C1/S/C(=N/NC(=O)c2ccccc2OC)NC1=O	–	–	–	96.6
Cc1cccc(NS(=O)(=O)c2cc(C(=O)N3CCc4ccccc4C3)ccc2Cl)c1C	–	–	–	–
NC(=O)c1ccc(NC(=O)COC(=O)c2c3c(nc4ccccc24)/C(=C\c2cccs2)CCC3)cc1	54.5	–	–	–
CN(Cc1nc2ccccc2n1C)c1ccccc1	–	–	–	98.7
CC(=O)c1ccc(N2CCN(C(=O)c3cc(-c4cccnc4)nc4ccc(Br)cc34)CC2)cc1	53.1	–	–	–
CCOc1ccc(N(C)S(=O)(=O)c2ccc(C)c(C(=O)N3CCN(Cc4ccc5c(c4)OCO5)CC3)c2)cc1	–	–	·	–
Cc1ccc(NC(=O)CSC(C)C(=O)OCc2cc(=O)oc3cc(O)ccc23)cc1 (stereo not given)	66.6	·	·	·
S=c1[nH]c2cc(Cl)ccc2s1	–	–	–	98.2
c1coc(C2=Nc3cccc4cccc(c34)N2)c1	–	–	94	·
SMILES	Cardio protect	NTR1 agonist	SUMO HTRF inh	ALR H2O2 inh
CC1=[N+](C)c2c(ccc3cccnc23)C1(C)C	–	·	89.6	·
CC(C)(C)C(=O)Nc1cccc(-c2nc3ccccc3[nH]2)c1	–	–	–	–
Fc1ccc2c(c1)C(c1ccncc1)=NNC(c1ccc(Cl)cc1)=N2	–	–	–	–
COc1cccc(CNC(=O)CCS(=O)(=O)c2ccc3c(c2)NC(=O)CS3)c1	–	–	–	–
CCOc1ccc(CC(C(N)=O)C(N)=O)cc1	–	–	–	–
S=c1[nH]nc(-c2cccnc2)n1C1CCCCC1	–	–	–	?
C/C(=N\NC(=O)c1ccccc1OCc1ccc(F)cc1)c1ccccn1	53.0	–	·	·
Cc1ccc(C(=O)N2CCN(Cc3nc4sc5c(c4c(=O)[nH]3)CCCC5)CC2)cc1	–	–	–	–
Cc1ccc(NC(=S)Nc2cccc(-c3n[nH]c(=S)o3)c2)cc1	–	–	–	89
O=c1cc(COn2nnc3ccc(C(F)(F)F)cc32)nc2sccn12	–	·	–	–
O=C(c1cc(-c2cccnc2)nc2ccc(Br)cc12)N1CCN(c2ncccn2)CC1	59.2	–	–	·
O=C(c1ccc(Cl)c(S(=O)(=O)N2CCCC2)c1)N1CCN(c2ccc(F)cc2)CC1	–	–	–	·
COc1ccc(C(=O)NC(=S)NNC(=O)c2cnccn2)cc1	–	–	–	–
Cc1nc2c(-c3ccccc3)cnn2c(N2CCOCC2)c1C	–	–	–	–
CC(=O)Nc1ccc(NCN2C(=O)[C@@H]3[C@H]4CC[C@H](C4)[C@@H]3C2=O)cc1	–	–	–	94
